What follows are compounds tested against E3 ubiquitin-protein ligase XIAP (Homo sapiens) (UniProt P98170) (assay: XIAP binders, primary screen, biophysical, small-molecule microarray, fluorescence 635 nm (AID 1181;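 note: score merges 667 nm emission and signal to noise over triplicate slides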)). Conditions: small-molecule microarray binding, higher = more signal.
E3 ubiquitin-protein ligase XIAP (Homo sapiens), sequence (P98170 whole entry, looked up): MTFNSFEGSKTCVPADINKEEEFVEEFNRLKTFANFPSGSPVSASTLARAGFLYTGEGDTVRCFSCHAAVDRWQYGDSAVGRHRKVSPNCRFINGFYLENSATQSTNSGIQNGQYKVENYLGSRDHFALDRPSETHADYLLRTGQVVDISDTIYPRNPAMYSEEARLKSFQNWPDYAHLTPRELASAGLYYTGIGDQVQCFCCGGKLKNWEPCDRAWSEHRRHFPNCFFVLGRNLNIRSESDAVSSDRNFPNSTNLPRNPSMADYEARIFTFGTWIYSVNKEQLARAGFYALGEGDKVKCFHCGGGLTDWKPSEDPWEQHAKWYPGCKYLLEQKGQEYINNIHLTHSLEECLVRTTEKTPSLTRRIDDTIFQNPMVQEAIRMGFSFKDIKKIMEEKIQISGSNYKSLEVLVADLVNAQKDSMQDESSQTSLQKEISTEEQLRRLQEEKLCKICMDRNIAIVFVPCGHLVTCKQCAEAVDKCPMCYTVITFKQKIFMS

SMILES | composite z-score
CC(C)C[C@@H]1NC(=O)[C@@]23C(=O)N[C@@H](Cc4ccccc4)C2[C@H](C)[C@@]2(C)O[C@H]2C3/C=C/C/C=C\CNC(=O)[C@@H](C)NC1=O (stereo partly drawn) | -0.116
CCCNC(=O)[C@@]1(Sc2ccc(C)cc2)CC(=O)N(C(C)C)[C@@H]1c1ccc(CO)cc1I | -0.039
CN1C(=O)C2C(C1=O)C1C=C(CCCO)C2C(c2cccs2)N1Cc1cc2c(cc1Br)OCO2 (stereo not drawn) | 0.176
C=C(CCCC)/C(=C/C[C@H](OC(C)=O)c1ccc(OCCO)cc1)c1cc(C(=O)OC)ccc1OC | 0.0977
COC(=O)[C@@]1(Cc2ccc(OC)cc2)[C@H]2c3cc(C(=O)N4CCCC4)n(Cc4ccc(OC(F)(F)F)cc4)c3C[C@H]2CN1C(=O)c1ccccc1 | 0.0479
CS(=O)(=O)CCOC(=O)C1=CC(CCCO)=CC(C2CC2)N(Cc2cccc(OC(F)(F)F)c2)C=C1C(=O)OCCS(C)(=O)=O (stereo not drawn) | 0.0363
COC(=O)C1=CC(CCCO)=CC(C)N(Cc2cccc(OC(F)(F)F)c2)C=C1C(=O)OC (stereo not drawn) | 0.365
[N-]=[N+]=NCc1ccccc1[C@@H]1OC(c2ccc(OCCCO)cc2)=N[C@]1(Cc1ccccc1)C(=O)NCCN1CCOCC1 | -0.0125
CC(C)C(=C=CC[C@@H](O)c1cccc(OCCO)c1)C[C@@H](O)c1ccccn1 | 0.127
O=C(NCC(O)CO)[C@@]1(CCS(=O)(=O)c2ccccc2)COC(c2ccc(OCCCO)cc2)=N1 (stereo partly drawn) | -0.0332
CCOC(=O)C1=C[C@@H](c2ccccc2)N(S(=O)(=O)c2ccc(C)cc2)[C@H]1c1ccccc1 | 0.125
CC(C)OC(=O)CC(=O)CC(O)c1ccc([N+](=O)[O-])cc1 (stereo not drawn) | -0.212
COC(=O)C1N=C(c2ccc(OCCCO)cc2)N(c2ccccc2)O1 (stereo not drawn) | -0.0118
NC(=O)NCC#Cc1ccc2c(c1)[C@]1(C(=O)N2)[C@H](C(=O)N2CCN(c3ncccn3)CC2)[C@H]2C(=O)O[C@H](c3ccccc3)[C@H](c3ccccc3)N2[C@@H]1c1ccc(OCCO)cc1 | -0.202
[N-]=[N+]=Nc1ccccc1C[C@]1(C(=O)O)N=C(c2ccc(OCCCO)cc2)O[C@H]1c1ccccc1 | -0.0562
C=C(/C(=C/C[C@@H](OC(C)=O)c1ccc(OCCO)cc1)c1cc(C(=O)OC)ccc1OC)C(C)C | 0.0546
COc1ccc(NC(=O)O[C@H]2[C@@H]3OC(=O)[C@H](Cc4cccc(Br)c4)C/C=C/C[C@@H](Cc4cccc(Br)c4)C(=O)O[C@H]3[C@@H](OC)O[C@@H]2CO)cc1 | -0.555
[N-]=[N+]=NCc1ccccc1[C@H]1OC(c2ccc(OCCCO)cc2)=N[C@@]1(CCS(=O)(=O)c1ccccc1)C(=O)NCc1ccccc1 | 0.129
COc1cc(NN2C(C(O)C3CCCCC3)C=CC3C(=O)N(C)C(=O)C32)cc(OC)c1OC (stereo not drawn) | 0.279
O=C1[C@@H]2[C@@H](CC(COc3ccccc3)=C3[C@@H](CCc4ccccc4)OB(O)C[C@@H]32)C(=O)N1Cc1ccccc1 | -0.16
O=C1OCCC=C[C@H]2OC34C=CCN(c5ccc(Cl)cc5)C(=O)[C@H]3N(CCCCCCO)C(=O)[C@@H]4C12 (stereo partly drawn) | -0.474
CCOC(=O)C[C@H]1[C@H](OC(=O)c2ccccc2-c2ccccc2)[C@@H](NC(=O)c2ccc3ccccc3n2)c2cc(OCCCO)ccc2N1C(=O)c1ccccc1 | 0.0153
COC(=O)[C@@]1(Cc2ccc(OC)cc2)[C@H]2c3cc(C(=O)N4CCCC4)n(Cc4ccc(S(C)(=O)=O)cc4)c3C[C@H]2CN1C(=O)c1ccccc1 | 0.721
C=C[C@@H](C)[C@@H](OC(=O)Nc1ccc(SC)cc1)c1ccc(OCCO)cc1 | 0.0879
NCCCCCNC(=O)[C@@H]1C[C@@H]2C(=O)N3CCC[C@H]3C(=O)N2[C@@H]1c1ccc(O)cc1 | -0.0663
O=C1OCCC/C=C\[C@H]2OC34C=CCN(c5ccc6ccccc6c5)C(=O)[C@H]3N(CCCO)C(=O)[C@@H]4C12 (stereo partly drawn) | -0.332
CC(=O)NCCCC[C@@H]1NC(=O)[C@@H]2C[C@H](C(=O)NCCCCCCN)[C@H](c3cccc(OCCO)c3)N2C1=O | 0.0896
COCCOC(=O)N1C(=O)[C@@]2(c3cc(C#CCNC(N)=O)ccc31)[C@H](c1ccc(OCCO)cc1)N1[C@H](c3ccccc3)[C@H](c3ccccc3)OC(=O)[C@H]1[C@@H]2C(N)=O | -0.0414
